# Reference: PubChem BioAssay AID624453 (National Center for Advancing Translational Sciences (NCATS), 2012)
# Values without a mark were called inactive. Calls follow the shape of the dose curve; as a rule, active = well fitted curve in the direction sought with a large enough effect; inactive = no such curve, though single readings can be large or run the other way.
# Biological target: D(2) dopamine receptor (Homo sapiens) (UniProt P14416)
# Test: HTS Assay for Allosteric Antagonists of the Human D2 Dopamine Receptor: Hit Validation in primary assay
# Settings: HEK293 TREx D2, calcium flux, dopamine EC80 antagonism; series mostly up to 41.8 µM; activity change, negative = inhibition: at the top concentration
# Description: Dopamine receptors (DARs) are involved in the etiology and/or therapy of a number of neuropsychiatric and endocrine disorders. For instance, all receptor-based antiparkinsonian drugs work via stimulating the D2 DAR subtype whereas all FDA-approved antipsychotic agents are antagonists of this receptor. […] There are three different types of allosteric modulators that we are seeking, two of which will stimulate or augment receptor signaling, allosteric agonists and potentiators, while the third, allosteric antagonists, will attenuate receptor signaling. The present primary screening assay measures compound antagonism after an EC80 addition of dopamine by tracking calcium flux in a […], inducible Hek293 Trex D2 cell line. NIH Chemical Genomics Center [NCGC] NIH Molecular Libraries Probe Centers Network [MLPCN] MLPCN Grant: NS064831 Assay Submitter (PI): David Sibley
# Freshly passaged cells are plated in 1536 well black, clear bottom plates at a density of 4000 cells/well in 3 ul of complete media containing 1x tetracycline inducer. After an overnight incubation at 30 C in 5% CO2, cells are loaded with 2 ul of the no wash Calcium Assay Kit (ABD Bioquest) and incubated at room temperature for 30 to 90 minutes before it's read.
# Chain of D(2) dopamine receptor (Homo sapiens) (P14416 whole entry, looked up): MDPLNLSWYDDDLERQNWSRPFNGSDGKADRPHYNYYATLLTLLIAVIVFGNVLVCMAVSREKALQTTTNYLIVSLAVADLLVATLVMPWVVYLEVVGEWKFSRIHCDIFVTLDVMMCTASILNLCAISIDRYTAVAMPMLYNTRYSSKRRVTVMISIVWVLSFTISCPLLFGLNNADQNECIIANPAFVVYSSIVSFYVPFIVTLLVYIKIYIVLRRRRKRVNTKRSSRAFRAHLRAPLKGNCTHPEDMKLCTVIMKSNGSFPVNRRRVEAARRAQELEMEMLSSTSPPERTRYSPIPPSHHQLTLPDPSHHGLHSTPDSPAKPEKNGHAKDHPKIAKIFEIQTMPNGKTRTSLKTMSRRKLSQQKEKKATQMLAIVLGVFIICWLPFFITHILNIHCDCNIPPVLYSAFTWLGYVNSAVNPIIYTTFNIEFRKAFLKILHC
row,Structure (SMILES),"activity change, negative = inhibition [%]"
1,COc1ccc(-c2c(O)c3c(OC)c4c(cc3oc2=O)OC(C)(C)C=C4)cc1,34.9
2,NCC1O[C@@H](OC2C(N)C[C@H](N)[C@@H](O[C@H]3OC(CO)C(O)C(N)C3O)C2O)C(N)C(O)C1O (some centres not stated),40.9
3,CC(C)(C)NCC(O)c1cc(O)cc(O)c1 (configuration not stated),20.4
4,CC1=CC(=O)c2ccccc2C1=O,28
5,O=C(OCc1ccccc1)c1ccccc1,18.9
6,NS(=O)(=O)c1cc(C2(O)NC(=O)c3ccccc32)ccc1Cl (configuration not stated),27.7
7,O=C(O)c1cc(=O)c2ccccc2[nH]1,-4.72
8,Cc1cc(C)nc(NS(=O)(=O)c2ccc(N)cc2)n1,15.7
9,COc1ccc2cc3[n+](cc2c1OC)CCc1cc2c(cc1-3)OCO2,40.3
10,CC(C)c1c(O)ccc2c1CCC1[C@@](C)(C=O)CCC[C@@]21C (some centres not stated),35.8
11,C[C@]12CCC3c4ccc(OS(=O)(=O)O)cc4CCC3C1CCC2=O (some centres not stated),28.3
12,CC(CCC(=O)O)C1CCC2C3CC[C@H]4CC(O)CC[C@@]4(C)C3CC[C@@]12C (some centres not stated),2.2
13,CCCCCCCCCCCC1=C(O)C(=O)C=C(O)C1=O,42.8
14,CC(=O)OC1CC2C(C)(C)C(O)CC(O)[C@@]2(C)C2CC[C@@]3(C)C(=CC(=O)OC3c3ccoc3)[C@]12C (some centres not stated),15.4
15,CC1OC(OC2C(CO)OC(OC3C(CO)OC(O)C(O)C3O)C(O)C2O)C(O)C(O)C1NC1C=C(CO)C(O)C(O)C1O (configuration not stated),-16.7
16,CCCCNc1ccc(C(=O)OCCN(C)C)cc1,7.23
17,COc1cc(OC)c2ccc(=O)oc2c1,27
